Measured values reported in paper PMC5540273 (PLoS ONE, 2017).

These molecules were tested on FLT3-autoinhibited. Conditions: concentration: 1 μM, replicates: in singlicate; n = 1.
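Note: KINOMEscan kinase panel screen.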

| SMILES | %Inh [%] |
| --- | --- |
| Nc1ncc(-c2cccnc2)c2scc(-c3ccc4c(c3)CCN4C(=O)Cc3ccccc3)c12 [GSK683281] | 5 |
| c1ccc(Oc2ccc(Nc3ccnc4cc(-c5ccc(CNCCN6CCOCC6)o5)ccc34)cc2)nc1 [GW567145] | 8 |
| Cl.Cl.NCC(NCc1ccc(-c2ccnc3[nH]ccc23)s1)c1ccccc1 (stereo not shown) [GSK1321565] | 12 |
| CCn1c(-c2nonc2N)nc2c(C#CC(C)(C)O)nc(OC[C@H](N)c3ccccc3)cc21 [GSK943949] | 0 |
| O=C(Nc1cccc(-c2nn3ncccc3c2-c2ccnc(Nc3ccccc3)n2)c1)c1c(F)cccc1F [GSK198271] | 0 |
| CCS(=O)(=O)c1ccc(OC)c(Nc2nccc(-c3c(-c4cccc(NC(=O)c5c(F)cccc5F)c4)nn4ncccc34)n2)c1 [GSK326180] | 0 |
| C[C@@H](Oc1cc(-n2cnc3cc(-c4ccnc(NCCS(C)(=O)=O)c4)ccc32)sc1C(N)=O)c1ccccc1Cl [GSK907232] | 29 |
| Oc1cc(Nc2ccnc3cc(I)ccc23)ccc1F [GW552771] | 0 |
| Nc1ncc(-c2ccc3nccc(-c4ccncc4)c3c2)cc1S(=O)(=O)N1CCOCC1 [GSK1627798] | 0 |
| Cl.Cl.NCC(C(=O)Nc1cc(Br)c(-c2ccnc3[nH]ccc23)s1)c1ccccc1 (stereo not shown) [GSK1269851] | 20 |
| COc1ccc(Nc2nccc(N3CCC(NC(=O)Nc4cccc(OC)c4)C3)n2)cc1 (stereo not shown) [GSK1379742] | 20 |
| Cc1cccc(NC(=O)Nc2ccc(Oc3ncnc4ccn(C)c34)cc2)c1 | 64 |
| O=C(Nc1ccccc1F)NC1CCN(c2ccnc(Nc3ccc(F)cc3)n2)CC1 [GSK1379800] | 0 |
| COc1cccc(C2=C(Nc3ccc(Cl)c(C(=O)O)c3)C(=O)NC2=O)c1 [SB-390769] | 0 |
| O=c1[nH]cc(-c2ccc(N3CCOCC3)cc2)c2sc(-c3cn[nH]c3)cc12 [GSK2276055] | 11 |
| COc1ccc(Nc2nccc(NCCNC(=O)c3cc4ccccc4s3)n2)cc1 [GSK1379896] | 0 |
| O=C(Nc1cccc(-c2nn3ccccc3c2-c2ccnc(Nc3cccc(C(F)(F)F)c3)n2)c1)c1c(F)cccc1F [GSK292658] | 5 |
| COc1cccc(-c2ccc3c(NC(=O)C4CC4)n[nH]c3n2)c1 [SB-710903] | 0 |
| Cc1cccc(Nc2nc(N[C@H]3CCNC3)ncc2C(N)=O)c1.Cl [GSK2197149] | 82 |

| SMILES | %Inh [%] |
| --- | --- |
| Fc1ccc(-c2ncn(C3CCNCC3)c2-c2ccnc(Oc3ccc(-c4ccccc4)cc3)n2)cc1 [SB-245391] | 1 |
| O=C(NC1CCN(c2ccnc(Nc3ccc(F)cc3)n2)C1)c1cc2ccccc2s1 (stereo not shown) [GSK1379716] | 0 |
| COc1cccc(C(=O)Nc2cccc(Oc3ccc4nc(NC(=O)C5CC5)cn4n3)c2)c1 | 24 |
| Cl.NC(=O)c1cccc(Nc2nccc(Nc3ccc(Oc4c(Cl)cccc4Cl)c(Cl)c3)n2)c1 [GW659009] | 12 |
| O=C(Nc1n[nH]c2cc(-c3ccoc3)ccc12)C1CC1 [SB-738481] | 17 |
| Cl.c1ccc(-c2ccc3c(Nc4ccc5[nH]ccc5c4)ccnc3c2)nc1 [GW440138] | 0 |
| COc1ccc(-c2coc3ccc(-c4nnc(SCc5ccc(OC)c(C(F)(F)F)c5)o4)cc23)cc1 | 19 |
| COc1cc2c(cc1OCCN1CCNCC1)ncc1c3ccc(C#N)cc3[nH]c21 | 95.8 |
| CN(c1ccc(NC(=O)Nc2cc(C(F)(F)F)ccc2F)cc1)c1ccnc(Nc2ccc(S(N)(=O)=O)cc2)n1 [GW809893] | 82 |
| Cn1cc(-c2ccc3c(c2)CCN3C(=O)Cc2cccc(F)c2)c2c(N)ncnc21 [GSK2603358] | 0 |
| CN(C)Cc1ccc(-c2ccc3c(Nc4ccc(Oc5ccccn5)cc4)ccnc3c2)o1 [GW567148] | 53 |
| c1ccc(-c2n[nH]cc2Nc2ccnc3ccccc23)nc1 [GW694077] | 8 |
| COc1ccc(CNC(=O)NC2CCN(c3ccnc(Nc4ccc(F)cc4)n3)CC2)cc1 [GSK1379788] | 0 |
| COc1cc(Nc2nccc(-c3c(-c4cccc(NC(=O)c5c(F)cccc5F)c4)nn4ncccc34)n2)cc(OC)c1OC [GSK327238] | 0 |
| CCCCc1nn2ncccc2c1-c1ccnc(Nc2ccc(N3CCN(C)CC3)cc2)n1 [GW684941] | 93.3 |
| CC(C)c1nc(-c2cccc(NS(=O)(=O)c3c(F)cccc3F)c2F)c(-c2ccnc(Nc3ccc(N4CCOCC4)nc3)n2)s1 [GSK2008607] | 0 |
| NCCCC(NC(=O)c1cc(Br)c(-c2ccnc3[nH]ccc23)s1)c1ccccc1.O=C(O)C(F)(F)F.O=C(O)C(F)(F)F (stereo not shown) [GSK1287544] | 6 |
| CN(C)S(=O)(=O)c1cc(-c2ccc3nccc(-c4cccc(S(N)(=O)=O)c4)c3c2)cnc1N [GSK1669921] | 19 |
